A selection: hits, their analogues and other compounds. The true share with any hit is near 2.1%.
aSyn 5UTR inh – MLPCN primary screen, SNCA 5' untranslated region; 300,000 tested, 0.82% active; inhibition, % (tested at 7.5 µM); alpha-synuclein 5'UTR reporter, inhibitor activity; AID 1813; in the data active means inhibition above about 60%;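 further: H4 neuroglioblastoma cells stably carrying SNCA 5'UTR luciferase fusion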
TRPM1 prom inh – MITF TRPM1 promoter inhibition in SK-MEL-5 cells | 330,000 tested, 0.83% active | SK-MEL-5 TRPM1 promoter luciferase, 24 h | AID 488899 | inhibition, % at 12.5 µM;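 active means mean inhibition across replicates of 60% or more, whatever share of single replicates reaches that level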
LMP1 NFkB inh – Epstein-Barr LMP1 NF-kappaB reporter inhibition. 350,000 tested, 0.69% active. inhibition, % at 12.5 µM. LMP1-induced NF-kappaB luciferase reporter cells, luminescence. AID 504558; in the data active means inhibition above about 41%
Shn3 inh set2 – inhibitors of Schnurri-3 3'UTR reporter in osteoblasts; Clone20 osteoblast Shn3 3'UTR firefly luciferase, 24 h; inhibition, % at 12.5 µM; 360,000 tested, 0.52% active; AID 588674;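 active means mean inhibition of at least 75% with every replicate also reaching 75%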
PAX8 reporter – lowers PAX8-driven luciferase in RMG-I cells; RMG-I TPO-luciferase reporter, SteadyGlo, 24 h; inhibition, % at 12.6 µM; 360,000 tested, 1.2% active; AID 652154;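 active means mean replicate inhibition at least 60% with every replicate also reaching 60%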;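 further: luciferase light reporting Pax8 driven TPO promoter activity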
Large screens that a line does not name were inactive; ! = not active in a repeat.

O=c1cc(Cl)nc2ccccn12	LMP1 NFkB inh 71.1 (no result: aSyn 5UTR inh)
COC(=O)c1[nH]c2c(c1C)C(=O)CC(c1cccs1)C2 (stereo not drawn)	aSyn 5UTR inh 85 (no result: PAX8 reporter)
Cc1ccc(NC(=S)NC(=O)c2ccc(F)cc2)cc1S(=O)(=O)Nc1cccc(Cl)c1	aSyn 5UTR inh 81.3
O=S1(=O)C=C(Sc2nc3cc(Cl)ccc3o2)c2ccccc21	TRPM1 prom inh 68, Shn3 inh set2 100 (no result: PAX8 reporter)
O=C(O)c1ccc(N/N=C/c2ccncc2)cc1	none
CNC(=S)N/N=C/c1cc(C)n(-c2ccc(Cl)c(Cl)c2)c1C	none
COc1ccc(-c2nnc(NC(=O)c3ccc(F)cc3)o2)cc1	none (no result: TRPM1 prom inh)
COc1cccc(C(=O)NN2c3ccccc3CCc3ccccc32)c1	PAX8 reporter 67.4
CC1CCCCN1C(=O)c1ccc(OC2CCN(S(=O)(=O)N(C)C)CC2)cc1 (stereo not drawn)	none
ON=C1c2cc(OCCN3CCCCC3)ccc2-c2ccc(OCCN3CCCCC3)cc21	TRPM1 prom inh 74.5 (no result: PAX8 reporter)
COc1ccc2c(C)nc(Nc3nc(C)c(C)c(=O)[nH]3)nc2c1	aSyn 5UTR inh 103
Cc1ccc(S(=O)(=O)Nc2cccc3ncccc23)s1	TRPM1 prom inh 100 (no result: PAX8 reporter)
Cc1ccccc1-c1ccc2c(c1)O[C@H](CN(C)C(=O)Nc1ccc(C(F)(F)F)cc1)[C@H](C)CN([C@H](C)CO)S2(=O)=O	PAX8 reporter 83 (no result: aSyn 5UTR inh, TRPM1 prom inh, LMP1 NFkB inh, Shn3 inh set2)
Cc1cc(C)nc(SCC(=O)OCN2C(=O)c3ccccc3C2=O)n1	LMP1 NFkB inh 85.4 (no result: PAX8 reporter)
CCC(=O)Nc1ccc(/C(C)=N\NS(=O)(=O)c2ccc(C)cc2)cc1	none (no result: PAX8 reporter)
O=C(Cc1ccc(-n2c(=O)c3sccc3n(CC(=O)Nc3ccccc3F)c2=O)cc1)NCc1ccco1	LMP1 NFkB inh 69.4
C=C(C(=O)c1ccccc1)C(NC(C)(C)C)c1ccccc1 (stereo not drawn)	TRPM1 prom inh 99, LMP1 NFkB inh 91, PAX8 reporter 81 (no result: aSyn 5UTR inh)
CCOc1ccc(NC(=O)c2ccc(NC(=O)COC(=O)Cc3ccc(OC)cc3)cc2)cc1	none
O=C(CCl)N(c1ccccc1)C1CCCCC1	aSyn 5UTR inh 110.0, TRPM1 prom inh 95.2, Shn3 inh set2 96.7, PAX8 reporter 103.0
COc1ccc(C(=O)Nn2c(SCC(=O)NCC3CCCO3)nc3ccccc3c2=O)cc1 (stereo not drawn)	aSyn 5UTR inh 87
CCC(=NCCc1c(C)[nH]c2ccc(C)cc12)C1=C(O)CC(c2ccccc2)CC1=O (stereo not drawn)	aSyn 5UTR inh 104.0
COc1cc(C(=O)N/N=c2/sc3ccccc3n2C)cc(OC)c1OC	none
Oc1ccc(C[C@@H]2CNCCN2CCc2cccc3ccccc23)cc1	none
CC(=O)OCO/N=[N+](\[O-])N1CCCC1	none (no result: aSyn 5UTR inh, TRPM1 prom inh, LMP1 NFkB inh, Shn3 inh set2)
COc1ccc(C(=O)CCC(=O)O)c(C)c1	none (no result: PAX8 reporter)
COc1ccc([Si](C)(C)[C@@H]2[C@@H](CCO)O[C@]3(C(=O)N(Cc4cccc(NC(C)=O)c4)c4ccccc43)[C@H]2C)cc1	PAX8 reporter 103 (no result: aSyn 5UTR inh, TRPM1 prom inh, LMP1 NFkB inh, Shn3 inh set2)
C[C@@H]1CCCCO[C@@H](CN(C)C(=O)c2ccccc2)[C@H](C)CN([C@@H](C)CO)C(=O)c2cc(NC(=O)Nc3ccc(C(F)(F)F)cc3)ccc2O1	none (no result: aSyn 5UTR inh, TRPM1 prom inh, LMP1 NFkB inh, Shn3 inh set2)
CN=c1scc(-c2cccs2)n1/N=C/c1ccccc1O	aSyn 5UTR inh 103, TRPM1 prom inh 87, LMP1 NFkB inh 85, Shn3 inh set2 90, PAX8 reporter 118
COc1cccc(C(=O)CC(=O)C(=O)Nc2ccc(C)cc2Cl)c1	LMP1 NFkB inh 46.4
C1=C[C@@H]2CCN(Cc3ccccc3)Cc3cccc(c32)C1	none (no result: aSyn 5UTR inh)
COc1cc(OC)cc(C(=O)Oc2c(CN3CCOCC3)cc(Cl)c3cccnc23)c1	aSyn 5UTR inh 92.0
